Out of some 400,000 compounds screened, about 2,100 (0.53%) were called active. Inconclusive results (about 14%) are left out. How the calls were made is not given here. The full list was thinned out, with actives kept by preference.
What follows are molecules tested against Ataxin-2 (Homo sapiens) (UniProt Q99700) (assay: qHTS for Inhibitors of ATXN expression.).
Ataxin-2 (Homo sapiens), sequence (Q99700 whole entry): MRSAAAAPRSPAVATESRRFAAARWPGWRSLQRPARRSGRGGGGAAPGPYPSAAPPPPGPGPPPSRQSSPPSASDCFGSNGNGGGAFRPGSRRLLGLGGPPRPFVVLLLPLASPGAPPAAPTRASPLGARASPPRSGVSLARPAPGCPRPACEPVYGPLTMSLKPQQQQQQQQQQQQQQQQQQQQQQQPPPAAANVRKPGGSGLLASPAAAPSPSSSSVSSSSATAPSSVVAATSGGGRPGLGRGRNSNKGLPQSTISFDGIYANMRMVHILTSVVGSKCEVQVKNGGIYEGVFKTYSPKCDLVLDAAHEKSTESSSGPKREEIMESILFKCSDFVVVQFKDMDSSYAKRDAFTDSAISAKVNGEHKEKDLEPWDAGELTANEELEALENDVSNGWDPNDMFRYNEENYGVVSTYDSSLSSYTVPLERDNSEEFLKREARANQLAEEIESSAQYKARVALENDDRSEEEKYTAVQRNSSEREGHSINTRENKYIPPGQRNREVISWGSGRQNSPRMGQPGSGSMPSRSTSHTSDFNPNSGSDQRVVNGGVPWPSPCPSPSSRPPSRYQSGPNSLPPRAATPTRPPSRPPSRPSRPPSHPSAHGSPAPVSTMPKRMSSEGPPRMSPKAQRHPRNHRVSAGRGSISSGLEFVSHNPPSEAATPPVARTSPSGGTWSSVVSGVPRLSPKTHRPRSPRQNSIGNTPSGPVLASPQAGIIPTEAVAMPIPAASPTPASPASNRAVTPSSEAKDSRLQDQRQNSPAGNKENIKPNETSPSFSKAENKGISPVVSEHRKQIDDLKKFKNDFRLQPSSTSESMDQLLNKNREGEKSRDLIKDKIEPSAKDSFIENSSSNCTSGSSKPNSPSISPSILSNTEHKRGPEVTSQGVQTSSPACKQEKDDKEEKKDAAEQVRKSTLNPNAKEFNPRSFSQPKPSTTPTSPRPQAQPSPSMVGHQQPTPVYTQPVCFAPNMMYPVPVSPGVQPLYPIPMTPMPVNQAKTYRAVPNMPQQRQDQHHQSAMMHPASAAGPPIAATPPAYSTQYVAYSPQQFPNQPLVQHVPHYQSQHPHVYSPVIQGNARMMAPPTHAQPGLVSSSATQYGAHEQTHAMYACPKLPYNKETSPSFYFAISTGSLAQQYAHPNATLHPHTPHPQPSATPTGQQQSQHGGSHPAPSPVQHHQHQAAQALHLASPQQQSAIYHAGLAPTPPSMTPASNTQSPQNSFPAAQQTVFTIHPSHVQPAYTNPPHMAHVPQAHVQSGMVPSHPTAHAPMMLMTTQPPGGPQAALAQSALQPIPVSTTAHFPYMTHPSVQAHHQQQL
Assay type: functional
`COCc1cc(C)nc(SCC(=O)Oc2ccc(Cl)cc2)c1C#N` was tested, and the Potency was “inactive”. For `CCCc1nc2c3ccccc3ccn2c1Cc1ccccc1`, the Potency was 22.4 µM (active). In the case of `COc1ccccc1CCNC(=O)Cc1c(C)c2ccc(O)cc2oc1=O`, the Potency is reported as “inactive”. With `COC(=O)C1=C(C)N(Cc2ccccc2)C(NCc2cc(OC)c(OC)c(OC)c2)=N[C@H]1c1ccc(Br)cc1` the Potency was 35.5 µM (active). For `COc1ccc(C2c3c(ncn(CCN4CCOCC4)c3=N)Oc3ccc4ccccc4c32)cc1OC` (stereo unspecified), the Potency was 14.1 µM (active). In the case of `Cc1cc(C)c2cc(CN(Cc3nnnn3C3CCCCC3)CC3CCCO3)c(O)nc2c1` (stereo unspecified), the Potency is reported as 22.4 µM (active). `CC(=O)c1ccc(-c2cnc3c(NC=O)cc(-c4ccccc4Oc4ccccc4)cn23)cc1` was tested, and the Potency was “inactive”. `Cc1[nH]c2ccccc2c1C(=O)CN1C(=O)NC2(CCCCCC2)C1=O` was tested, and the Potency was “inactive”. For `CCCC(=O)n1nc(-c2ccc(C)cc2)nc1NCc1ccco1`, the Potency was “inactive”. In the case of `O=C(O)c1ccc(N2N=C(c3ccccc3)CC2c2ccccc2)cc1` (stereo unspecified), the Potency is reported as “inactive”. `CCOc1ccc(-c2nnn(CCC#N)n2)cc1OC` was tested, and the Potency was “inactive”. With `S=C(NN=C(c1ccccc1)c1ccccn1)N(Cc1ccccn1)Cc1ccccn1` the Potency was 15.8 µM (active). For `CCC/C=C/c1ccc(CN2C(CC(C)C)C(=O)N(Cc3cn(CCC4OCCCO4)nn3)CCS2(=O)=O)cc1` (stereo unspecified), the Potency was 39.8 µM (active). With `CCN(CC)c1ccc2c(C)c(CN3CCOCC3)c(=O)oc2c1` the Potency was “inactive”. In the case of `Cc1ccc(N2C(=O)C(Cl)=C(N3CCCCCC3)C2=O)c(C)c1`, the Potency is reported as “inactive”. With `Cc1cc(=O)n2c(n1)SCOC2` the Potency was “inactive”. For `COc1cccc(/C=C/c2nc(C#N)c(N3CCCCCC3)o2)c1`, the Potency was “inactive”. `O=C(Nc1ccc(S(=O)(=O)Nc2ccccn2)cc1)c1cccc(Cl)c1` was tested, and the Potency was “inactive”. With `CN(C(=O)COC(=O)c1cc2ccccc2cc1O)c1ccccc1` the Potency was “inactive”. `COCCN1C=C(C(=O)OC)C(c2ccccc2Cl)C(C(=O)OC)=C1` was tested, and the Potency was “inactive”. For `COc1ccc(OC)c(Nc2nc(-c3ccncc3)nc3ccccc23)c1`, the Potency was “inactive”. With `Cc1cccc(N2CCN(C(=O)Cc3ccccc3[N+](=O)[O-])CC2)c1C` the Potency was “inactive”. For `N#Cc1ccc(C(=O)OCC(=O)Nc2cccnc2Cl)cc1`, the Potency was “inactive”. For `COC(CNC(=O)c1ccc2c3c(onc13)-c1ccccc1C2=O)OC`, the Potency was 22.4 µM (active). With `O=C1OCc2ccc(NS(=O)(=O)c3ccc(C(F)(F)F)cc3)cc21` the Potency was “inactive”. In the case of `Cc1cccc(N(CC(O)Cn2c3ccccc3c3ccccc32)S(=O)(=O)c2ccc(F)cc2)c1` (stereo unspecified), the Potency is reported as 15.8 µM (active). `Cc1ccn2cc(-c3cc4ccccc4oc3=O)nc2c1` was tested, and the Potency was “inactive”. In the case of `CCOC(=O)C1CCN(C(=O)c2ccc(CNS(=O)(=O)c3ccc(OC)cc3)cc2)CC1`, the Potency is reported as “inactive”. `COC(=O)Cn1nnnc1-c1nc2cc(C)c(C)cc2nc1O` was tested, and the Potency was “inactive”. For `O=[N+]([O-])c1cccc(NC(=S)N2CCOCC2)c1`, the Potency was “inactive”. With `O=C(CCCC(=O)NNC(=O)Nc1ccccc1)NNC(=O)Nc1ccccc1` the Potency was “inactive”. `Cc1nnc(Sc2cc(NCCO)c([N+](=O)[O-])c3nonc23)s1` was tested, and the Potency was 28.2 µM (active). In the case of `CC[C@@H]1C(c2cccc(Cl)c2)=NN(c2ccc(Br)cc2)[C@H]1C(=O)N1CCOC1=O`, the Potency is reported as “inactive”. For `CCOCCCn1c(=N)c(C(=O)NCc2cccnc2)cc2c(=O)n3ccccc3nc21`, the Potency was “inactive”. `CCn1nc(NC(=O)c2ccccc2)c2cc3cccc(C)c3nc21` was tested, and the Potency was “inactive”. `CC(C(=O)Nc1nc(-c2ccc(F)c(F)c2)cs1)N1C(=O)C2CC=CCC2C1=O` (stereo unspecified) was tested, and the Potency was “inactive”. With `COc1ccc2c(c1)CCc1cn3ncc(C#N)c3nc1-2` the Potency was “inactive”. With `COc1ccc(NC(=O)CSc2nnc3n2CCCCC3)cc1` the Potency was “inactive”. `CCn1c(=O)c(C(=O)NCc2ccc3c(c2)OCO3)c(O)c2ccccc21` was tested, and the Potency was “inactive”. With `Oc1ncc(I)cc1I` the Potency was “inactive”. In the case of `COc1ccc(-c2csc(-c3cc4ccccc4oc3=N)n2)cc1`, the Potency is reported as “inactive”. In the case of `Cc1ccc(NCC(=O)N/N=C/c2cccc(Br)c2)cc1`, the Potency is reported as “inactive”. In the case of `Cc1ccc(S(=O)(=O)CCC(=O)OCCOc2ccc(Br)cc2)cc1`, the Potency is reported as “inactive”. `CCc1cc(=O)oc2c(C)c(O)c(CN(C)C)cc12` was tested, and the Potency was “inactive”. `Cn1nc(C(=O)Nc2cccc(S(=O)(=O)N3CCCC3)c2)c2ccccc2c1=O` was tested, and the Potency was “inactive”. For `O=S(=O)(c1ccc(SCCOc2ccccc2)nc1)N1CCCC1`, the Potency was “inactive”. With `COCCn1c(SC2CCCCC2=O)nnc1-c1ccncc1` (stereo unspecified) the Potency was “inactive”. With `CC(=O)Nc1ccc(S(=O)(=O)Nc2nc3nc(-c4ccccc4)cc(-c4ccccc4)n3n2)cc1` the Potency was “inactive”. For `Cc1ccccc1NC(=O)c1nn(C)c(C(=O)Nc2ccccc2C)c1[N+](=O)[O-]`, the Potency was “inactive”. In the case of `Cc1c(CC(=O)NCCC(C)C)c(=O)oc2cc3c(cc12)CCC(C)(C)O3`, the Potency is reported as 39.8 µM (active). In the case of `COc1ccc(C2CC(c3ccc4ccccc4c3)=NN2C(=O)CNC2CCCCC2)cc1` (stereo unspecified), the Potency is reported as 39.8 µM (active). In the case of `O=C(Nc1ccc(Cl)cc1)c1cnn2c1NC(c1ccccc1)=CC2c1ccccc1` (stereo unspecified), the Potency is reported as “inactive”. With `CCN(CC)S(=O)(=O)c1cc(OC)ccc1N=Nc1ccc(O)c2ncccc12` the Potency was 10 µM (active). With `Cc1ccc(-c2[nH]ncc2/C=N/n2c(COc3ccccc3C)nc3ccccc3c2=O)cc1` the Potency was 15.8 µM (active). `CN(C)c1ccnc2sc(C(=O)c3ccc(Br)cc3)c(N)c12` was tested, and the Potency was “inactive”. For `O=C(c1cnc(Cl)c(Cl)c1)N1CCN(S(=O)(=O)c2ccc3ccccc3c2)CC1`, the Potency was 31.6 µM (active). For `N#CC1=CN(Cc2ccccc2)C=C(/C=N/Nc2ccccc2)C1`, the Potency was “inactive”. For `O=C(CC1C(=O)NCCN1C(=O)Nc1ccc(F)cc1)Nc1ccc(F)cc1` (stereo unspecified), the Potency was “inactive”. `CC1(C)C/C(=N\NC(=S)Nc2ccccc2F)c2cc(O)ccc2O1` was tested, and the Potency was “inactive”. With `C/C(=N\NC(=O)Cc1csc(N2CCOCC2)n1)c1ccc(Cl)c(Cl)c1` the Potency was “inactive”. For `CCOc1ccc(C(C)NC(=O)c2cccs2)cc1OCC` (stereo unspecified), the Potency was “inactive”. `CCN1CCN(c2cc(C)c3cc(NC(S)=NCCCN4CCc5ccccc5C4)ccc3n2)CC1` was tested, and the Potency was 25.1 µM (active). For `Cc1cc(C)nc(-n2nc(C)c3c2NC(=O)CC3c2ccccc2OC(C)C)n1` (stereo unspecified), the Potency was 25.1 µM (active). With `CCOc1ccc(CN(C)CC(=O)Nc2cccc3ccccc23)cc1OC` the Potency was “inactive”. For `Cc1cccc(C2=NN(c3ccccc3)[C@H](CO)[C@H]2c2ccc(Cl)cc2)c1`, the Potency was “inactive”. With `O=C(CC1Sc2ccccc2NC1=O)OCc1cc(=O)oc2cc(O)ccc12` (stereo unspecified) the Potency was “inactive”. In the case of `CC(CCCC(C)(C)O)NC(=O)c1ccc(OC2CCN(C(=O)C3CC3)CC2)cc1` (stereo unspecified), the Potency is reported as “inactive”. In the case of `CN(C)CC(O)CN(c1ccccc1)c1ccccc1` (stereo unspecified), the Potency is reported as “inactive”. In the case of `COC(=O)C(N)Cc1ccc(OC)c([N+](=O)[O-])c1` (stereo unspecified), the Potency is reported as “inactive”. For `Cn1c2ccccc2c(=O)c2ccc(Cl)cc21`, the Potency was “inactive”. In the case of `Cc1ccc(N2C(=O)c3cccc4c(N5CCN(C)CC5)ccc(c34)C2=O)c2cccnc12`, the Potency is reported as “inactive”.

Reference: ChEMBL document CHEMBL1201862, “PubChem BioAssay data set” (2004)
